According to PubChem BioAssay AID2284379 (EPA ToxCast):
Results filed as inconclusive are left out. Activity calls are given as the source filed them. The calls were made as follows: active = hit-call score of the fitted dose curve at least 0.9, where 1 is the maximum; inconclusive = response in the unintended direction; inactive = score below 0.9.

experiment: ATG_M_32_EcoTox2: Attagene TRANS-FACTORIAL EcoTox-2 HepG2 Assay for M32 Transcription Factor (Internal Marker)
Method: ATG_EcoTox2 is a cell-based, multiplexed assay created by modifying the existing Attagene TRANS-FACTORIAL system to include a panel of nuclear receptors from some or all the following species: human (Homo sapiens), african clawed frog (Xenopus laevis), rainbow trout (Oncorhynchus mykiss), japanese medaka (Oryzias latipes), and zebrafish (Danio rerio). The ECOTOX2-FACTORIAL format uses HepG2, a human liver cell line, with measurements taken at 24 hours after chemical dosing in a 24-well plate. ATG_M_32_EcoTox2 is one of 29 assay components calculated in the ATG_EcoTox2 assay. It is designed to make measurements of mRNA induction, a form of inducible reporter, as detected with fluorescence intensity signals by Reverse transcription polymerase chain reaction (RT-PCR) and Capillary electrophoresis technology.The assay endpoint ATG_M_32_EcoTox2 was analyzed in the positive analysis fitting direction relative to DMSO as the negative control and baseline of activity. Using a type of inducible reporter, measures of mRNA for gain-of-signal activity can be used to understand the background control at the transcription factor-level as they relate to the gene. Furthermore, this assay endpoint can be referred to as a secondary readout, because this assay has produced multiple assay endpoints where this one serves a background control function. To generalize the intended target to other relatable targets, this assay endpoint is annotated to the background measurement intended target family, where the subfamily is internal marker.
Human liver HepG2 cells are transiently transfected with multiple reporter transcription units (MRTUs) in 6-well plates using FuGene 6 reagent (Roche; 3 ml FuGene/1 mg DNA). The MRTU constructs are regulated by a cis-regulating element (promoter). Each RTU expresses a GAL4-UAS that regulates the transcription of a nearby target reporter gene sequence. A major difference between the CIS and TRANS system is that in CIS activities of endogenous TFs are measured, whereas the TRANS assay evaluates changes in activities of exogenous, chimeric NR-Gal4 proteins. […] At the end of 24 hour incubation, total RNA was isolated using TriZol reagent (Invitrogen). The isolated RNA is then reverse-transcribed using oligo(dT) primer and Mo-MLV reverse transcriptase (Invitrogen) with DNAse I (Ambion) treatment for 30 min. The one-tenth of the produced cDNA was amplified by PCR using Taq DNA polymerase (Invitrogen) and two reporter sequence-specific primers. The PCR products were fluorescently labeled by primer extension with 6-arboxyfluorescein (6-FAM) 5'-labeled reporter sequence-specific primer (2 min at 95 C, 20 s at 68 C and 10 min at 72 C) and these products were digested with 5U of HpaI (New England Biolabs) for 2h at 37 C. The fragments were purified using Qiaquick PCR columns (Qiagen), analyzed on an ABI 3130xL genetic analyzer (Applied Biosystems) with peak positions identified by using a set of X-rhodamine (ROX)-labeled MapMarker1000 molecular weight standards (BioVentures). The raw capillary electrophoresis data was processed using Attagraph software (Attagene).

**Q.** For [Cl][Sn]([c]1ccccc1)([c]1ccccc1)[c]1ccccc1, which outcome is on record?
**A.** The outcome was “inactive”.

**Q.** With CCCCOCN(C(=O)CCl)c1c(CC)cccc1CC as the compound, how does the outcome read?
**A.** The outcome was “inactive”.

**Q.** With O=C(O)C(F)(F)C(F)(F)C(F)(F)C(F)(F)C(F)(F)C(F)(F)C(F)(F)F as the compound, how does the outcome read?
**A.** The outcome was “inactive”.

**Q.** For O=S(=O)(O)C(F)(F)C(F)(F)C(F)(F)C(F)(F)C(F)(F)C(F)(F)F, which outcome is on record?
**A.** The outcome was “inactive”.

**Q.** Which outcome does the source give for O=P(Oc1ccccc1)(Oc1ccccc1)Oc1ccccc1 here?
**A.** Its outcome is “inactive”.
